Tests used:
Assay in all cases: yeast three-hybrid, YBZ-1, SC-Leu-His + 0.5 mM 3-AT, 4 days
Conditions in all cases: tags: N-Gal4 AD-HA kept; label: inside an RPR1-promoter hybrid RNA with tandem MS2 sites; ssRNA
PUM1 PUF domain R1-SFK = PUM1 PUF domain R1-SFK (Homo sapiens, UniProt Q14671 828-1176, R864F;Q867K)
Outline: (§1)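 The interaction score is the log change in variant frequency from input to selection. Scores were computed in log2 with a pseudocount of 1 for absent variants, using Illumina sequencing of PCR-amplified repeat regions. The input came from four days on SC-Leu and the selection from four days on SC-Leu-His + 0.5 mM 3-AT. The cells were strain YBZ-1 (LexA–MS2 coat fusion, HIS3 reporter) co-expressing Pumilio-1 PUF domain libraries and matching RNA elements from a centromeric plasmid.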

PUM1 PUF domain R1-RWV = PUM1 PUF domain R1-RWV (Homo sapiens, UniProt Q14671 828-1176, S863R;R864W;Q867V)
Outline: as §1

PUM1 PUF domain R1-KRV = PUM1 PUF domain R1-KRV (Homo sapiens, UniProt Q14671 828-1176, S863K;Q867V)
Outline: as §1

PUM1 PUF domain R5-NSI = PUM1 PUF domain R5-NSI (Homo sapiens, UniProt Q14671 828-1176, C1007N;R1008S;Q1011I)
Outline: as §1

PUM1 PUF domain R7-RQR = PUM1 PUF domain R7-RQR (Homo sapiens, UniProt Q14671 828-1176, S1079R;N1080Q;E1083R)
Outline: as §1

PUM1 PUF domain R7-TMG = PUM1 PUF domain R7-TMG (Homo sapiens, UniProt Q14671 828-1176, S1079T;N1080M;E1083G)
Outline: as §1

PUM1 PUF domain R1-QLT = PUM1 PUF domain R1-QLT (Homo sapiens, UniProt Q14671 828-1176, S863Q;R864L;Q867T)
Outline: as §1

PUM1 PUF domain R3-LHY = PUM1 PUF domain R3-LHY (Homo sapiens, UniProt Q14671 828-1176, C935L;R936H;Q939Y)
Outline: as §1

PUM1 PUF domain R3-RRE = PUM1 PUF domain R3-RRE (Homo sapiens, UniProt Q14671 828-1176, C935R;Q939E)
Outline: as §1

PUM1 PUF domain R3-LWM = PUM1 PUF domain R3-LWM (Homo sapiens, UniProt Q14671 828-1176, C935L;R936W;Q939M)
Outline: as §1

PUM1 PUF domain R4-KSQ = PUM1 PUF domain R4-KSQ (Homo sapiens, UniProt Q14671 828-1176, N971K;H972S)
Outline: as §1

PUM1 PUF domain R4-LHR = PUM1 PUF domain R4-LHR (Homo sapiens, UniProt Q14671 828-1176, N971L;Q975R)
Outline: as §1

PUM1 PUF domain R4-PWA = PUM1 PUF domain R4-PWA (Homo sapiens, UniProt Q14671 828-1176, N971P;H972W;Q975A)
Outline: as §1

PUM1 PUF domain R4-DFV = PUM1 PUF domain R4-DFV (Homo sapiens, UniProt Q14671 828-1176, N971D;H972F;Q975V)
Outline: as §1

PUM1 PUF domain R4-TRA = PUM1 PUF domain R4-TRA (Homo sapiens, UniProt Q14671 828-1176, N971T;H972R;Q975A)
Outline: as §1

PUM1 PUF domain R6-GFM = target: T1, PUM1 PUF domain R6-GFM (Homo sapiens, UniProt Q14671 828-1176, N1043G;Y1044F;Q1047M)
T1 sequence: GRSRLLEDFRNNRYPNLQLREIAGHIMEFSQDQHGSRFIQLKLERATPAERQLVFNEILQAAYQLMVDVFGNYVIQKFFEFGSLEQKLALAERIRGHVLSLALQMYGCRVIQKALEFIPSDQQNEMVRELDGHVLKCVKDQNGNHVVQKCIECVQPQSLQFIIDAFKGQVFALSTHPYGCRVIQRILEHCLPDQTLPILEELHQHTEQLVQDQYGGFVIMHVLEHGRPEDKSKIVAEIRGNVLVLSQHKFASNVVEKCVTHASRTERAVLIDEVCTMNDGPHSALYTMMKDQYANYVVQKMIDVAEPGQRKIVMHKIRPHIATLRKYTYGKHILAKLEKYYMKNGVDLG
Outline: as §1

PUM1 PUF domain R8-PWV = PUM1 PUF domain R8-PWV (Homo sapiens, UniProt Q14671 828-1176, N1122P;Y1123W;Q1126V)
Outline: as §1

PUM1 PUF domain R3-VRE = PUM1 PUF domain R3-VRE (Homo sapiens, UniProt Q14671 828-1176, C935V;Q939E)
Outline: as §1

PUM1 PUF domain R3-GCD = PUM1 PUF domain R3-GCD (Homo sapiens, UniProt Q14671 828-1176, C935G;R936C;Q939D)
Outline: as §1

PUM1 PUF domain R4-TRA, sequence (Q14671 828-1176 N971T/H972R/Q975A): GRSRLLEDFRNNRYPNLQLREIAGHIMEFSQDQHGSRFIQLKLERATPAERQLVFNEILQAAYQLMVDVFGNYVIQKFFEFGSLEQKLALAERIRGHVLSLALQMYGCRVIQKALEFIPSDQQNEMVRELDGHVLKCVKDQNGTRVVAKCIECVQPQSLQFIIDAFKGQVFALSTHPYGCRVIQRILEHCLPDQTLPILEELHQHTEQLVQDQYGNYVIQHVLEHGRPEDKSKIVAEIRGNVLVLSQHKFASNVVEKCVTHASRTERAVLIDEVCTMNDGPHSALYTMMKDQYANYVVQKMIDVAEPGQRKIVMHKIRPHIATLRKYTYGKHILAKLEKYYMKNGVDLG
PUM1 PUF domain R8-PWV, sequence (Q14671 828-1176 N1122P/Y1123W/Q1126V): as the sequence (Q14671 828-1176 N971T/H972R/Q975A) above, with T144N, R145H, A148Q, N295P, Y296W, Q299V counted along it
PUM1 PUF domain R3-LWM, sequence (Q14671 828-1176 C935L/R936W/Q939M): as the sequence (Q14671 828-1176 N971T/H972R/Q975A) above, with C108L, R109W, Q112M, T144N, R145H, A148Q counted along it
PUM1 PUF domain R1-RWV, sequence (Q14671 828-1176 S863R/R864W/Q867V): as the sequence (Q14671 828-1176 N971T/H972R/Q975A) above, with S36R, R37W, Q40V, T144N, R145H, A148Q counted along it
PUM1 PUF domain R1-KRV, sequence (Q14671 828-1176 S863K/Q867V): as the sequence (Q14671 828-1176 N971T/H972R/Q975A) above, with S36K, Q40V, T144N, R145H, A148Q counted along it
PUM1 PUF domain R7-RQR, sequence (Q14671 828-1176 S1079R/N1080Q/E1083R): as the sequence (Q14671 828-1176 N971T/H972R/Q975A) above, with T144N, R145H, A148Q, S252R, N253Q, E256R counted along it
PUM1 PUF domain R3-VRE, sequence (Q14671 828-1176 C935V/Q939E): as the sequence (Q14671 828-1176 N971T/H972R/Q975A) above, with C108V, Q112E, T144N, R145H, A148Q counted along it
PUM1 PUF domain R7-TMG, sequence (Q14671 828-1176 S1079T/N1080M/E1083G): as the sequence (Q14671 828-1176 N971T/H972R/Q975A) above, with T144N, R145H, A148Q, S252T, N253M, E256G counted along it
PUM1 PUF domain R4-LHR, sequence (Q14671 828-1176 N971L/Q975R): as the sequence (Q14671 828-1176 N971T/H972R/Q975A) above, with T144L, R145H, A148R counted along it
PUM1 PUF domain R4-PWA, sequence (Q14671 828-1176 N971P/H972W/Q975A): as the sequence (Q14671 828-1176 N971T/H972R/Q975A) above, with T144P, R145W counted along it
PUM1 PUF domain R5-NSI, sequence (Q14671 828-1176 C1007N/R1008S/Q1011I): as the sequence (Q14671 828-1176 N971T/H972R/Q975A) above, with T144N, R145H, A148Q, C180N, R181S, Q184I counted along it
PUM1 PUF domain R3-GCD, sequence (Q14671 828-1176 C935G/R936C/Q939D): as the sequence (Q14671 828-1176 N971T/H972R/Q975A) above, with C108G, R109C, Q112D, T144N, R145H, A148Q counted along it

GGCUAGAACUAGUGGAUCCCCCGGCGCCCGGCGGCUCGAGCCCGGGUAAGUGUAAAUCGUCUGCAUGCCGCCGGGCGCCAUGCCUGCAGGUCGACUCUAGAAAACAUG
binding signal (PUM1 PUF domain R1-SFK): 6.11 log2 enrichment (interaction score)
binding signal (PUM1 PUF domain R1-RWV): 3.55 log2 enrichment (interaction score)
binding signal (PUM1 PUF domain R1-KRV): 3.51 log2 enrichment (interaction score)

GGCUAGAACUAGUGGAUCCCCCGGCGCCCGGCGGCUCGAGCCCGGGUAAGUGUUAAUAGUCUGCAUGCCGCCGGGCGCCAUGCCUGCAGGUCGACUCUAGAAAACAUG
binding signal (PUM1 PUF domain R5-NSI): 3.96 log2 enrichment (interaction score)

GGCUAGAACUAGUGGAUCCCCCGGCGCCCGGCGGCUCGAGCCCGGGUAAGUCUAAAUAGUCUGCAUGCCGCCGGGCGCCAUGCCUGCAGGUCGACUCUAGAAAACAUG
binding signal (PUM1 PUF domain R7-RQR): 3.17 log2 enrichment (interaction score)

GGCUAGAACUAGUGGAUCCCCCGGCGCCCGGCGGCUCGAGCCCGGGUAAGUUUAAAUAGUCUGCAUGCCGCCGGGCGCCAUGCCUGCAGGUCGACUCUAGAAAACAUG
binding signal (PUM1 PUF domain R7-RQR): 4.97 log2 enrichment (interaction score)
binding signal (PUM1 PUF domain R7-TMG): 2.65 log2 enrichment (interaction score)

GGCUAGAACUAGUGGAUCCCCCGGCGCCCGGCGGCUCGAGCCCGGGUAAGUGUAAAUUGUCUGCAUGCCGCCGGGCGCCAUGCCUGCAGGUCGACUCUAGAAAACAUG
binding signal (PUM1 PUF domain R1-QLT): 2.41 log2 enrichment (interaction score)
binding signal (PUM1 PUF domain R1-RWV): 2.59 log2 enrichment (interaction score)
binding signal (PUM1 PUF domain R1-KRV): 6.82 log2 enrichment (interaction score)

GGCUAGAACUAGUGGAUCCCCCGGCGCCCGGCGGCUCGAGCCCGGGUAAGUGUAAUUAGUCUGCAUGCCGCCGGGCGCCAUGCCUGCAGGUCGACUCUAGAAAACAUG
binding signal (PUM1 PUF domain R3-LHY): 4.13 log2 enrichment (interaction score)
binding signal (PUM1 PUF domain R3-RRE): 3.8 log2 enrichment (interaction score)
binding signal (PUM1 PUF domain R3-LWM): 4.35 log2 enrichment (interaction score)

GGCUAGAACUAGUGGAUCCCCCGGCGCCCGGCGGCUCGAGCCCGGGUAAGUGUAUAUAGUCUGCAUGCCGCCGGGCGCCAUGCCUGCAGGUCGACUCUAGAAAACAUG
binding signal (PUM1 PUF domain R4-KSQ): 3.81 log2 enrichment (interaction score)
binding signal (PUM1 PUF domain R4-LHR): 4.01 log2 enrichment (interaction score)
binding signal (PUM1 PUF domain R4-PWA): 5.17 log2 enrichment (interaction score)

GGCUAGAACUAGUGGAUCCCCCGGCGCCCGGCGGCUCGAGCCCGGGUAAGUGUACAUAGUCUGCAUGCCGCCGGGCGCCAUGCCUGCAGGUCGACUCUAGAAAACAUG
binding signal (PUM1 PUF domain R4-DFV): 3.48 log2 enrichment (interaction score)
binding signal (PUM1 PUF domain R4-TRA): 0.18 log2 enrichment (interaction score)

GGCUAGAACUAGUGGAUCCCCCGGCGCCCGGCGGCUCGAGCCCGGGUAAGUGUAAAUAGUCUGCAUGCCGCCGGGCGCCAUGCCUGCAGGUCGACUCUAGAAAACAUG
binding signal (PUM1 PUF domain R4-DFV): 6 log2 enrichment (interaction score)
binding signal (PUM1 PUF domain R6-GFM): 3.52 log2 enrichment (interaction score)
binding signal (PUM1 PUF domain R8-PWV): 3.54 log2 enrichment (interaction score)
binding signal (PUM1 PUF domain R3-VRE): 3.18 log2 enrichment (interaction score)
binding signal (PUM1 PUF domain R4-TRA): 3.73 log2 enrichment (interaction score)

GGCUAGAACUAGUGGAUCCCCCGGCGCCCGGCGGCUCGAGCCCGGGUAAGUGUAAGUAGUCUGCAUGCCGCCGGGCGCCAUGCCUGCAGGUCGACUCUAGAAAACAUG
binding signal (PUM1 PUF domain R3-GCD): 3.94 log2 enrichment (interaction score)
binding signal (PUM1 PUF domain R3-VRE): 4.15 log2 enrichment (interaction score)
binding signal (PUM1 PUF domain R3-LWM): 5.54 log2 enrichment (interaction score)

GGCUAGAACUAGUGGAUCCCCCGGCGCCCGGCGGCUCGAGCCCGGGUAAGCGUAAAUAGUCUGCAUGCCGCCGGGCGCCAUGCCUGCAGGUCGACUCUAGAAAACAUG
binding signal (PUM1 PUF domain R8-PWV): 2.69 log2 enrichment (interaction score)

Source: PMC8384837, “Expanding the binding specificity for RNA recognition by a PUF domain”
